Calls of active or inactive are those of the source. The calls were made as follows: active = hit-call score of the fitted dose curve at least 0.9, where 1 is the maximum; inactive = score below 0.9.
Assays:
[1] = ATG_CRE_CIS: Attagene CIS-FACTORIAL HepG2 Assay for human cAMP Responsive Element (CRE) binding protein 3 (AID 2282926); details: HepG2 CRE cis-reporter, Attagene multiplexed mRNA; actives raise or lower the signal
How it was run: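 HepG2 cells transiently transfected with cis-element-driven multiple reporter transcription units; CRE reporter mRNA measured 24 h after dosing by RT-PCR, 6-FAM labelling, HpaI digestion and capillary electrophoresis. Bidirectional fit versus DMSO baseline.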

[2] = target: CCAAT/enhancer-binding protein beta (Homo sapiens) (UniProt P17676); assay: ATG_C_EBP_CIS: Attagene CIS-FACTORIAL HepG2 Assay for human CCAAT/Enhancer Binding Protein (C/EBP) beta (AID 2282927); details: HepG2 Attagene cis-factorial transcription factor reporter; actives raise or lower the signal
How it was run: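 Transiently transfected HepG2 (MRTU library, endogenous TF-driven promoters); 24 h dosing; total RNA → oligo(dT) RT → PCR → 6-FAM primer extension → HpaI digest → CE; fit bidirectionally vs DMSO.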

[3] = ATG_CMV_CIS: Attagene CIS-FACTORIAL HepG2 Assay for human CMV (Internal Marker) (AID 2282928); details: HepG2 CMV promoter reporter, transcription factor profiling; actives raise or lower the signal;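 also: endpoint acts as a background internal control marker rather than a target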
How it was run: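 Endogenous transcription factor activity read in HepG2 via transfected cis-promoter reporter units. After 24 h dosing, reporter mRNA measured by RT-PCR/capillary electrophoresis; gain or loss of signal fit relative to DMSO.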

[4] = ATG_DR4_LXR_CIS: Attagene CIS-FACTORIAL HepG2 Assay for human Liver X Receptor (LXR), DR4 submotif (AID 2282929); details: HepG2 Attagene DR4 cis-reporter, mRNA transcription; actives raise or lower the signal
How it was run: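 Readout: reporter transcript fluorescence after RT-PCR and capillary electrophoresis, fitted bidirectionally against DMSO controls. Human HepG2 liver cells carried transiently transfected multiplexed reporter constructs; endogenous transcription factor activity measured 24 h post-dosing.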

[5] = target: Aryl hydrocarbon receptor (Homo sapiens) (UniProt P35869); assay: ATG_Ahr_CIS: Attagene CIS-FACTORIAL HepG2 Assay for human Aryl Hydrocarbon Receptor (Ahr) (AID 2282930); details: HepG2 AhR cis-factorial reporter transcription; actives raise or lower the signal
How it was run: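 Read-out: reporter mRNA quantified by RT-PCR with fluorescent primer extension and capillary electrophoresis. Human HepG2 liver cells carried transfected cis-promoter reporter units and were exposed to chemical for 24 h; gain or loss fitted relative to DMSO.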

[6] = ATG_AP_1_CIS: Attagene CIS-FACTORIAL HepG2 Assay for human Activator Protein 1 (AP-1) (AID 2282931); details: HepG2 Attagene cis-factorial AP-1 reporter mRNA; actives raise or lower the signal
How it was run: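 Reporter transcripts were measured 24 h after dosing by RT-PCR and capillary electrophoresis of fluorescent fragments. Cells: HepG2 carrying transfected cis-regulated reporter constructs reading endogenous factor activity. Gain or loss fitted against DMSO.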

[7] = ATG_AP_2_CIS: Attagene CIS-FACTORIAL HepG2 Assay for human Activator Protein 2 (AP-2) (AID 2282932); details: HepG2 AP-2 cis-reporter, Attagene transcription factor profiling; actives raise or lower the signal
How it was run: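 HepG2 cells transiently transfected with cis-element reporter units and exposed for 24 h. Reporter mRNA measured by RT-PCR, FAM labelling, HpaI digestion and capillary electrophoresis. Changes in either direction fitted relative to DMSO.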

[8] = ATG_BRE_CIS: Attagene CIS-FACTORIAL HepG2 Assay for human Bone Morphogenetic Protein (BMP) Response Element (BRE) (AID 2282933); details: HepG2 BMP response element reporter, Attagene transcription factor profiling; actives raise or lower the signal
How it was run: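 Gain- or loss-of-signal was derived by bidirectional fitting against DMSO controls. The signal came from reporter mRNA, measured by RT-PCR and capillary electrophoresis, in HepG2 cells transiently carrying multiple reporter units and dosed for 24 h.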

[9] = target: Retinoic acid receptor alpha (Homo sapiens) (UniProt P10276); assay: ATG_DR5_RAR_CIS: Attagene CIS-FACTORIAL HepG2 Assay for human Retinoic Acid Receptor Alpha (RARE), DR5 submotif (AID 2282934); details: HepG2 Attagene cis-factorial RARE DR5 reporter, mRNA; actives raise or lower the signal
How it was run: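 Read-out: DR5-driven reporter transcript measured by RT-PCR, 6-FAM primer extension, HpaI digest and capillary electrophoresis. Human HepG2 liver cells carry transiently transfected cis-element reporter constructs; dosing lasts 24 h. Gain or loss of signal fitted against DMSO baseline.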

[10] = target: Transcription factor E2F1 (Homo sapiens) (UniProt Q01094); assay: ATG_E2F_CIS: Attagene CIS-FACTORIAL HepG2 Assay for human E2F Transcription Factor 1 (AID 2282935); details: HepG2 Attagene cis-reporter, E2F reporter RNA transcripts; actives raise or lower the signal
How it was run: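 Endogenous E2F1 activity read through cis-promoter reporter units transfected into HepG2. After 24 h compound treatment, reporter mRNA measured by RT-PCR, HpaI digestion and capillary electrophoresis. Bidirectional fit versus DMSO.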

[11] = ATG_E_Box_CIS: Attagene CIS-FACTORIAL HepG2 Assay for human Enhancer Box (E-box) (AID 2282936); details: HepG2 E-box cis-reporter transcription, actives raise or lower the signal
How it was run: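 HepG2 cells transiently transfected with multiplexed cis-element reporter units, dosed 24 h; reporter mRNA quantified by RT-PCR, 6-FAM labelling, HpaI digestion and capillary electrophoresis. E-box (USF1) signal fitted bidirectionally vs DMSO.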

[12] = ATG_M_61_CIS: Attagene CIS-FACTORIAL HepG2 Assay for M61 Transcription Factor (Internal Marker) (AID 2282937); details: HepG2 Attagene CIS-FACTORIAL M61 internal marker reporter; actives raise or lower the signal
How it was run: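 Readout: fluorescent reporter mRNA fragments resolved by capillary electrophoresis after RT-PCR. Transiently transfected human HepG2 cells carried MRTU constructs reporting endogenous TF activity; 24 h chemical exposure; gain or loss of signal fitted relative to DMSO.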

[13] = ATG_EGR_CIS: Attagene CIS-FACTORIAL HepG2 Assay for human Early Growth Response 1 (EGR1) (AID 2282938); details: HepG2 Attagene CIS-FACTORIAL EGR reporter mRNA; actives raise or lower the signal
How it was run: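 Read-out: fluorescent reporter-mRNA fragments resolved by capillary electrophoresis after RT-PCR, 24 h post-dose in transiently transfected HepG2. Endogenous transcription-factor activity reported via cis-element-regulated reporter units; gain or loss fitted relative to DMSO.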

[14] = ATG_M_19_CIS: Attagene CIS-FACTORIAL HepG2 Assay for M19 Transcription Factor (Internal Marker) (AID 2282939); details: HepG2 Attagene CIS-FACTORIAL M19 internal marker reporter; actives raise or lower the signal
How it was run: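 Following a 24 h exposure, RNA from transfected HepG2 cells was reverse-transcribed, PCR-amplified with reporter-specific primers, end-labelled with 6-FAM and HpaI-digested before capillary separation. Values represent gain or loss versus DMSO.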

[15] = ATG_Ets_CIS: Attagene CIS-FACTORIAL HepG2 Assay for human Erythroblast Transformation Specific (ETS) (AID 2282941); details: HepG2 ETS cis-reporter transcription, actives raise or lower the signal
How it was run: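 Steps: transfect HepG2 with multiple reporter units; treat compound 24 h; isolate RNA, DNase-treat, reverse-transcribe; PCR-amplify, label with 6-FAM, digest with HpaI; separate by capillary electrophoresis. Activity fitted both directions versus DMSO.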

[16] = target: Hepatocyte nuclear factor 3-beta (Homo sapiens) (UniProt Q9Y261); assay: ATG_FoxA2_CIS: Attagene CIS-FACTORIAL HepG2 Assay for human Forkhead box A2 (FOXA2) (AID 2282942); details: HepG2 cis-reporter transcription factor activity, 24 h; actives raise or lower the signal
How it was run: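 Readout: fluorescent reporter transcripts resolved by capillary electrophoresis after RT-PCR. Transiently transfected HepG2, 24 h compound exposure, endogenous TF activity at cis promoter elements. Gain or loss of signal fitted relative to DMSO.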

[17] = ATG_FoxO_CIS: Attagene CIS-FACTORIAL HepG2 Assay for human Forkhead box O (FoxO) (AID 2282943); details: HepG2 Attagene cis-reporter, FoxO element, mRNA; actives raise or lower the signal
How it was run: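 Read-out: fluorescence of 6-FAM-labelled reporter cDNA fragments resolved by capillary electrophoresis. Transiently transfected HepG2 cells were dosed for 24 h; activity fitted in both directions relative to DMSO controls.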

[18] = ATG_GATA_CIS: Attagene CIS-FACTORIAL HepG2 Assay for human GATA Binding Protein (AID 2282944); details: HepG2 GATA cis-element reporter, Attagene multiplex mRNA; actives raise or lower the signal
How it was run: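 DMSO serves as negative control and baseline for bidirectional fitting of reporter mRNA changes. HepG2 cells bearing transiently transfected cis-promoter reporters were exposed 24 h; transcripts detected via RT-PCR and capillary electrophoresis.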

[19] = ATG_GLI_CIS: Attagene CIS-FACTORIAL HepG2 Assay for human Zinc Finger Protein GLI1 (AID 2282945); details: HepG2, Attagene cis-factorial reporter mRNA, GLI element; actives raise or lower the signal
How it was run: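 Transiently transfected HepG2 cells report endogenous transcription factor activity via cis-element-driven reporter units. After 24 h compound exposure, reporter mRNA was measured by RT-PCR with capillary electrophoresis; bidirectional fitting against DMSO baseline.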

Chain of Hepatocyte nuclear factor 3-beta (Homo sapiens) (Q9Y261 whole entry, looked up): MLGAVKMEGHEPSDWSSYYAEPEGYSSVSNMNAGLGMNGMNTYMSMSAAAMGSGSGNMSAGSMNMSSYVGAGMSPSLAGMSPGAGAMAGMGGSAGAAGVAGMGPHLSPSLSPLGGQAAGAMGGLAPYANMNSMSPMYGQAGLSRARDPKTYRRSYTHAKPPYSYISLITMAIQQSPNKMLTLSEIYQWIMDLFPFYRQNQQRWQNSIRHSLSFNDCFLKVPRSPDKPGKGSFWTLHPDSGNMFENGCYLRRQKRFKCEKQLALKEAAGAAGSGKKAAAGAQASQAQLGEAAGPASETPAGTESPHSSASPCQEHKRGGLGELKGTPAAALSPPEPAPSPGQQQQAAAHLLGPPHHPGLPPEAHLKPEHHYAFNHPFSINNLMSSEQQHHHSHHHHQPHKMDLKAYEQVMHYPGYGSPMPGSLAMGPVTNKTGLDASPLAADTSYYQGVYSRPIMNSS
Chain of Transcription factor E2F1 (Homo sapiens) (Q01094 whole entry, looked up): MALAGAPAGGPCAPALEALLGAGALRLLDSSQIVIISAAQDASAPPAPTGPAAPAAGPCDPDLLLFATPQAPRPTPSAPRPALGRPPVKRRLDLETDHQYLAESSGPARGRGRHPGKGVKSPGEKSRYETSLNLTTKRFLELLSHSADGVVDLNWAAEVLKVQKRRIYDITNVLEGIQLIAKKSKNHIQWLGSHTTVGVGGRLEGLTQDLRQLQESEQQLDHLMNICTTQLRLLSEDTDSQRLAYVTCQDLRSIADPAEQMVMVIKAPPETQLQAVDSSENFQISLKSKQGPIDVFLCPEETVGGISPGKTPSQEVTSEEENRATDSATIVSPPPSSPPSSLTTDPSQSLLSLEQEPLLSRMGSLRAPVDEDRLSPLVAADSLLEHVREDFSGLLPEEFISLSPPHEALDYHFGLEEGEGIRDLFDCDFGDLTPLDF
Chain of CCAAT/enhancer-binding protein beta (Homo sapiens) (P17676 whole entry, looked up): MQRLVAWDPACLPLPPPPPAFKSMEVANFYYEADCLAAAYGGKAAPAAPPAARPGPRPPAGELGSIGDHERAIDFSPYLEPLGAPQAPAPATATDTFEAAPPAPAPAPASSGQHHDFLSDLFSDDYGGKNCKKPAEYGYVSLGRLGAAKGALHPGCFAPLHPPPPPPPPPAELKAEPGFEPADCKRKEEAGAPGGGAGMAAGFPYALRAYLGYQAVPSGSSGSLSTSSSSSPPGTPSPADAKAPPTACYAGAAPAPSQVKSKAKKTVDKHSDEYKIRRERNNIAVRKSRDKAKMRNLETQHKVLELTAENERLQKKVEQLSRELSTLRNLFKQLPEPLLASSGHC
Chain of Aryl hydrocarbon receptor (Homo sapiens) (P35869 whole entry, looked up): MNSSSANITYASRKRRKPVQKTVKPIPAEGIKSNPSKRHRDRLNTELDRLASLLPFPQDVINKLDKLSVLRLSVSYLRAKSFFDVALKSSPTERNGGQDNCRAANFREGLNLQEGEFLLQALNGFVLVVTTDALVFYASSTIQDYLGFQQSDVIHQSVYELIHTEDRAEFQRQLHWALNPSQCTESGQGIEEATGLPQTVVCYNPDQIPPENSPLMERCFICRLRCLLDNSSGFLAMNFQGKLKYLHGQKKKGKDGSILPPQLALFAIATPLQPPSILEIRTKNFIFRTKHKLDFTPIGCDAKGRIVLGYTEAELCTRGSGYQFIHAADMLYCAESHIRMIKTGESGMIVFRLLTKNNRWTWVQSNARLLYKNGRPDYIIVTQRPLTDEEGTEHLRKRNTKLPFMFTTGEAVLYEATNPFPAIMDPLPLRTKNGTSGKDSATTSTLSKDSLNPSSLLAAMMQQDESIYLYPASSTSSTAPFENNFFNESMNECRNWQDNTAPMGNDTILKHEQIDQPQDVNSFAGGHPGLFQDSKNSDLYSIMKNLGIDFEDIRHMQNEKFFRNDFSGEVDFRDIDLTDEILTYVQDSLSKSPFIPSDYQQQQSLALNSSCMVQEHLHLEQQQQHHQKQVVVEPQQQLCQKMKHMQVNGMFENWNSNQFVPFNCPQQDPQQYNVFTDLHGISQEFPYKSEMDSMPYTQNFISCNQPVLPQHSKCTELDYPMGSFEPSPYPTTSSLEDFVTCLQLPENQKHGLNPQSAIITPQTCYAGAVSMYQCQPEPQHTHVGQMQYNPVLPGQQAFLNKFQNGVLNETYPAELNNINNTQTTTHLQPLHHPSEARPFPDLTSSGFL
Chain of Retinoic acid receptor alpha (Homo sapiens) (P10276 whole entry, looked up): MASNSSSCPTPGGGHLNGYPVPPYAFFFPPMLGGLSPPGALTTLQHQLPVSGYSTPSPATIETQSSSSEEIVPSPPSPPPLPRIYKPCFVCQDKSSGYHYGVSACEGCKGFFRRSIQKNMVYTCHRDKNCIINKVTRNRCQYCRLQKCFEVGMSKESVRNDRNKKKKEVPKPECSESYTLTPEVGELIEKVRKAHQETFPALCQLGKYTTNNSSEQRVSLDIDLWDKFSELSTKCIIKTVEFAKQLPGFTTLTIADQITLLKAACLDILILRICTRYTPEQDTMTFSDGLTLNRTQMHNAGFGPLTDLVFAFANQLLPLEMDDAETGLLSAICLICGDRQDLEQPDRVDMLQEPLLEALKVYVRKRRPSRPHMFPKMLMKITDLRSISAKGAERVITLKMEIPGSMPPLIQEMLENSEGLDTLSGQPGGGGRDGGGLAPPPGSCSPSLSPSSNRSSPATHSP

| SMILES | outcome [1] | outcome [2] | outcome [3] | outcome [4] | outcome [5] | outcome [6] | outcome [7] | outcome [8] | outcome [9] | outcome [10] | outcome [11] | outcome [12] | outcome [13] | outcome [14] | outcome [15] | outcome [16] | outcome [17] | outcome [18] | outcome [19] | AC50 [11] |
| --- | --- | --- | --- | --- | --- | --- | --- | --- | --- | --- | --- | --- | --- | --- | --- | --- | --- | --- | --- | --- |
| COc1ccc(COC(C)=O)cc1 | inactive | inactive | inactive | inactive | inactive | inactive | inactive | inactive | inactive | inactive | inactive | inactive | inactive | inactive | inactive | inactive | inactive | inactive | inactive |  |
| CC1C2CC(CC2C2CCCC(O)C2)C1(C)C (stereo unspecified) | inactive | inactive | inactive | inactive | inactive | inactive | inactive | inactive | inactive | inactive | inactive | inactive | inactive | inactive | inactive | inactive | inactive | inactive | inactive |  |
| CCO/C=C1\N=C(c2ccccc2)OC1=O | inactive | inactive | inactive | inactive | inactive | inactive | inactive | inactive | inactive | inactive | inactive | inactive | inactive | inactive | inactive | inactive | inactive | inactive | inactive |  |
| [O-]n1ccccc1=S.[O-]n1ccccc1=S.[Zn+2] | inactive | inactive | inactive | inactive | inactive | inactive | inactive | inactive | inactive | inactive |  | inactive | inactive | inactive | inactive | inactive |  | inactive | inactive | 976 nM (active) |
| COc1cccc(OC)c1O | inactive | inactive | inactive | inactive | inactive | inactive | inactive | inactive | inactive | inactive | inactive | inactive | inactive | inactive | inactive | inactive | inactive | inactive | inactive |  |
| COc1cc(CCC(C)=O)ccc1O | inactive | inactive | inactive | inactive | inactive | inactive | inactive | inactive | inactive | inactive | inactive | inactive | inactive | inactive | inactive | inactive | inactive | inactive | inactive |  |
| Cc1ccc2c(c1)C(=O)OC2=O | inactive | inactive | inactive | inactive | inactive | inactive | inactive | inactive | inactive | inactive | inactive | inactive | inactive | inactive | inactive | inactive |  | inactive | inactive |  |

From PubChem BioAssay (EPA / NIEHS)
